rCAG RNA binder: binds r(CAG) RNA repeats | inhibition, % at 3 µM | AID 651821 | r(CAG) RNA repeat, TO-PRO-1 dye displacement fluorescence | 1.3% of 370,000 active;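 active means inhibition above the plate cutoff, the mean of all test compounds on that plate plus 3 SD, cut at about 35% in these data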;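 further: 0% = DMSO alone and 100% = 100 µM mitoxantrone as full dye displacement; higher means more dye released from RNA so lower well fluorescence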
ALR inh: human ALR oxidase inhibition via reduced H2O2. purified ALR, DTT oxidation, H2O2 HRP-luminol luminescence. inhibition, % (test concentration not listed). 3.8% of 290,000 active. AID 485317;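 active means mean replicate inhibition above about 79%, with every replicate also reaching it, limit read from the data; inconclusive means only one of the two criteria met; inactive means mean below limit and not every replicate reaching it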
A3G deaminase: blocks human APOBEC3G single-stranded DNA deamination; AID 493012; 0.28% of 330,000 active; inhibition, % at 20 µM; recombinant A3G, ssDNA deamination FAM/TAMRA fluorescence;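 active means inhibition of at least 40% at 20 µM, with no more than 30% in the related APOBEC3A deaminase screen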;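 further: plate controls were DMSO wells with A3G for no effect and wells lacking A3G enzyme for full effect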
Target sequence (Q9HC16 whole entry, looked up): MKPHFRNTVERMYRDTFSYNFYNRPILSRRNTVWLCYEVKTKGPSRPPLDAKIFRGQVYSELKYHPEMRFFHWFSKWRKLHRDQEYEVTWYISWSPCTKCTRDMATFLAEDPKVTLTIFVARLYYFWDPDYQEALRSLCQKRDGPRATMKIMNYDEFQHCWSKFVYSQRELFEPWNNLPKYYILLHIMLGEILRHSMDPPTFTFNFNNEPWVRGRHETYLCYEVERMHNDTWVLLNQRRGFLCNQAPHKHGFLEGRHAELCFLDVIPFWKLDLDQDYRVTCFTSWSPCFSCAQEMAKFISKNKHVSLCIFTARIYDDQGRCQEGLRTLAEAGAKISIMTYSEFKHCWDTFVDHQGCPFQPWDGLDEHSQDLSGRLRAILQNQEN
PHOSPHO1 block: blocks human PHOSPHO1 phosphatase activity. inhibition, % at 13.3 µM. recombinant PHOSPHO1, absorbance phosphatase assay. 1.1% of 290,000 active. Q8TCT1; in the data active means inhibition above about 60%
aDG glyco up: increases alpha dystroglycan glycosylation. Pro5-aDG cells, alpha-DG glycosylation AlphaScreen (IIH6); 0% Pro5, 100% B10-LARGE cell signal. activation, % at 10 µM. 0.22% of 360,000 active;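 active means activation of at least 8% versus controls, or a plate z-score of at least 8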;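 further: Pro5 are CHO cells carrying HIG-tagged alpha-DG that lacks glycosylation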
A3A deaminase: human APOBEC3A DNA deaminase inhibition | recombinant A3A, FAM/TAMRA ssDNA deamination fluorescence | inhibition, % at 20 µM | 0.41% of 330,000 active | AID 493011;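 active means at least 40% inhibition at 20 µM here, with at most 30% in a related deaminase screen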;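 further: plate controls were A3A with DMSO for no effect and wells lacking A3A enzyme for full effect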
Target sequence (P31941 whole entry, looked up): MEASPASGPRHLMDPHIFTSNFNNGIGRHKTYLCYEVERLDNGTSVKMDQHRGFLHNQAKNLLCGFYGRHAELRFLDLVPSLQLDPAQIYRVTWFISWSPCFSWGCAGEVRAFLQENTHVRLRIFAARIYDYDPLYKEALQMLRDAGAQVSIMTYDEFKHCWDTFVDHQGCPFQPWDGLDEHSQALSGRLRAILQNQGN
Starred values were filed as active, the others as inactive; ? = inconclusive; . = not tested or not shown. Compounds with a hit are over-represented: about 5.4% of the library has one in this group of screens.

SMILES	rCAG RNA binder	ALR inh	A3G deaminase	PHOSPHO1 block	aDG glyco up	A3A deaminase
COc1ccccc1NC(=O)c1cc(=O)[nH]c2ccccc12	14	99*	-2	36	0	-4
CC(C)(C)C1=Nn2c(nnc2-c2ccccn2)SC1	2	-1	20	63*	0	-5
CCOC(=O)C1CCCN(C(=O)C2CCN(S(=O)(=O)CC)CC2)C1 (configuration not stated)	-3	2	-2	60*	0	2
O=C(Nn1c(COc2ccccc2)nc2ccccc2c1=O)C(Cl)(Cl)Cl	14	97*	-1	36	0	1
CC1(C(=O)NS(=O)(=O)c2cccc(F)c2)CCN1C(=O)CCc1ccc(Cl)cc1Cl (configuration not stated)	30	.	.	.	0	.
Cc1ccc(/C=N\NC(=O)CN2CCN(S(=O)(=O)c3ccc(Br)cc3)CC2)s1	1	.	.	.	.	.
CCCCCC(=O)Nc1nc(C)c(-c2csc(Nc3ccccc3OCC)n2)s1	30	1	-3	79*	0	1
CC(=O)c1ccc(OCCOc2ccc([N+](=O)[O-])cc2)cc1	-3	3	-4	34	0	-2
N#C/C(=C\c1ccc(O)c(O)c1)C(=O)c1ccc(O)c(O)c1	31	100*	-4	.	0	2
COc1ccc(SC[C@H](C)CN2CC[C@H](C(C)(C)C)CCC2=O)cc1	-4	99*	-12	.	0	-3
C#CCN1CC(N(C)CCOC(=O)c2cc3ccccc3[nH]2)CS1(=O)=O (configuration not stated)	1	.	.	.	.	.
CCOC(=O)CCc1c(C)c2ccc(O)cc2oc1=O	3	81*	1	3	0	-1
C[C@H]1C(c2ccccc2F)O[C@]2(C[C@H](O)c3ccccc3O2)C[C@@H]1O (some centres not stated)	-2	.	.	.	.	.
O=C(N[C@H](C(=O)N1CCC[C@H]1C(=O)NCCc1ccccc1Cl)c1ccccc1)c1ccc(Cl)cc1Cl	2	.	.	.	.	.
O=C(CSCC(=O)OCC(=O)c1ccc(Br)cc1)Nc1ccc(Br)cc1	4	25	-2	16	0	-3
OC[C@H]1O[C@@H](Oc2cc(O)cc(/C=C/c3ccc(O)cc3)c2)[C@H](O)[C@@H](O)[C@@H]1O	.	99*	.	40	.	.
COc1ccc(OCc2nn3c(-c4ccco4)nnc3s2)cc1	2	-2	-5	8	1	2
OC(COC1CCCCC1)CN1CCN(c2ccccc2)CC1 (configuration not stated)	-5	92*	3	16	3	1
COc1ccccc1NCCC(=O)OCC(=O)Nc1cc([N+](=O)[O-])ccc1F	4	93*	-5	.	0	-5
Cc1ccccc1CSCC(=O)NC1CCCC1	.	.	-2	6	0	0
CC(=O)c1cccc(NC(=O)c2cc(=O)[nH]c3ccccc23)c1	4	-9	-8	20	0	-3
CCCN(c1ccccc1F)S(=O)(=O)c1c[nH]c(C(=O)OC)c1	0	-2	-4	70*	0	0
Cc1cc(NS(=O)(=O)c2ccc(NC(=O)COc3ccc(Cl)cc3)cc2)no1	19	3	-1	-11	2	0
COC(=O)N1C(=O)[C@](c2ccsc2)(C(C)C)N1C(=O)OC	-8	30	-7	67*	0	-1
COCCCNC(=S)NCCc1ccc(F)cc1	-2	5	-7	-16	0	-4
SMILES	rCAG RNA binder	ALR inh	A3G deaminase	PHOSPHO1 block	aDG glyco up	A3A deaminase
Cc1cc(C)c(S(=O)(=O)Nc2ccc(N(C)C)cc2)c(C)c1-n1cnnn1	6	99*	4	23	0	6
COC(=O)C(Cc1ccccc1)NC(=O)C(N)CC(=O)O (configuration not stated)	3	.	.	.	.	.
O=c1c(Cl)c(N2CCN(c3ccc(F)cc3)CC2)cnn1C12CC3CC(CC(C3)C1)C2	-7	77*	-4	-16	0	-4
CN1/C(=C\C=N\O)C(C)(C)c2ccccc21	-1	-30	-1	16	0	2
COC(=O)[C@]12C[C@H](CC(=O)NCC34CC5CC(CC(C5)C3)C4)C(=O)N(Cc3ccco3)C1=C[C@H](C(C)(C)C)O[C@@H]2C	5	.	.	.	.	.
CCCN(C(=O)CSc1n[nH]c(-c2ccc(OC)cc2)n1)c1c(N)n(Cc2ccccc2)c(=O)[nH]c1=O	2	86*	2	.	0	2
COc1ccc2c(c1)c(=O)oc1c(C)c(OC(C)C(=O)N[C@@H](Cc3c[nH]c4ccc(O)cc34)C(=O)O)ccc12 (some centres not stated)	69*	17	7	18	4	8
O=C(CS(=O)(=O)c1ccccc1)Nc1nc(-c2ccccc2)cs1	11	99*	-5	10	0	-3
Clc1ccc(-c2cnc3ccccc3n2)cc1	-3	-5	-4	6	0	1
C=CCN1C(=O)[C@@H](CC(=O)NCc2ccc(OC)c(OC)c2)[C@]2(C(=O)OC)CCCCC=C12	2	.	.	.	.	.
CCCn1cnc2cc(NCc3cccc(OC)c3)ccc21	-4	95*	-4	-14	0	-5
COc1ccc(N2CCN(C(=O)CNC(=O)c3cccs3)CC2)cc1	-5	95*	-5	.	0	-4
COc1ccc(C2CC(=O)C(c3cc(OC)c(OC)c(OC)c3)=CN2Cc2ccccc2)cc1 (configuration not stated)	1	.	.	.	.	.
CC(=O)Nc1c(O)nc(SCC(=O)Nc2nnc(CC(C)C)s2)[nH]c1=O	-1	85*	-1	-26	0	-1
CCCCN1CC(=O)N2[C@H](C[C@@]3(C)c4ccccc4N(S(=O)(=O)c4ccccc4)[C@@H]23)C1=O	5	.	.	.	.	.
Cc1ccc(CNC(=O)c2ccc(CS(=O)Cc3ccccc3Cl)o2)cc1 (configuration not stated)	-5	99*	0	32	0	1
CC1(c2nnnn2Cc2ccccc2)CN(S(C)(=O)=O)CC(=O)N1Cc1cccs1 (configuration not stated)	2	.	.	.	.	.
O=C(Cc1ccc(F)cc1)N/N=C/c1ccc(-c2ccc(Cl)c(C(=O)O)c2)o1	2	0	-5	-16	0	-2
O=S1(=O)c2ccc(N3CCSCC3)cc2Oc2ccccc2CN1Cc1cn(Cc2ccccc2C(F)(F)F)nn1	13	.	.	.	.	.
Cc1cc(C(=O)CSc2nc3ccc(Cl)cc3[nH]2)c(C)n1CC1CCCO1 (configuration not stated)	12	44	-6	100*	3	3
COC(=O)[C@]12CCCCC=C1N(Cc1ccc(OC)cc1)C(=O)[C@@H]2CC(=O)N1CCOCC1	0	.	.	.	.	.
COC(=O)[C@]12C[C@H](CC(=O)N3CCC(c4ccccc4)CC3)C(=O)N(Cc3ccco3)C1=C[C@H](C1CCCC1)O[C@@H]2C	4	.	.	.	.	.
C/C(=N/NC(=O)c1cc2ccccc2cc1O)C1C(=O)c2ccccc2C1=O	100*	12	-4	18	0	-1
COc1ccc2nc(-c3ccc(CN4CCC(c5nc6ccccc6[nH]5)CC4)cc3)c(-c3ccccc3)nc2c1	12	.	.	.	.	.
CCCC(C)NC(=O)CC1Oc2ccccc2NC1=O (configuration not stated)	6	.	.	.	.	.

Screens (PubChem)
